In PubChem BioAssay AID1822 (The Scripps Research Institute Molecular Screening Center, 2009):
The whole screen tested about 290,000 compounds, of which about 3,500 (1.2%) were called active.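 The calls were made as follows: active = inhibition above the campaign mean inhibition over all tested compounds plus 3 SD (cut at about 28% in these data); inactive = the rest.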 The sample as a whole holds a higher share of actives than the screen did.

System: M18 aspartyl aminopeptidase (Plasmodium falciparum 3D7)
Test: PfM18AAP inhibitors, malaria aminopeptidase, primary screen, biochemical, QFRET, recombinant enzyme (AID 1822);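 also: 0% = plate median of test compound wells and 100% = 2 mM ZnCl2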
Settings: H-Glu-NHMec fluorogenic cleavage, at 7.35 µM, hits give high values

**Q.** Which inhibition does the source give for `CCOc1ccc(-c2cc(C)[n+](CCN(CC)CC)c(-c3ccc(OCC)cc3)c2)cc1` here?
**A.** The inhibition was -4.54% (inactive).

**Q.** `COc1cccc(N2C(=O)NC(=O)/C(=C\c3cn(C)c4ccccc34)C2=O)c1` was tested. Which inhibition did it give?
**A.** Its inhibition is 31.5% (active).

**Q.** Which inhibition does the source give for `Cc1cccc(N2C(=O)NC(=O)/C(=C\c3cnn(-c4ccccc4)c3)C2=O)c1` here?
**A.** Its inhibition is -3.93% (inactive).

**Q.** With `COc1cccc(N2C(=O)NC(=O)/C(=C\c3ccc([N+](=O)[O-])s3)C2=O)c1` as the compound, how does the inhibition read?
**A.** Its inhibition is 9.11% (inactive).

**Q.** Which inhibition does the source give for `Cc1cccc(NC(=O)N2CC3CC(C2)c2cccc(=O)n2C3)c1` (stereo not given) here?
**A.** The inhibition was -2.4% (inactive).
